NadD block: inhibitors of S. aureus NadD, primary screen, biochemical, colorimetric, uHTS | AID 602399, 2012 | inhibition, % at 20 µM | purified NadD enzyme, colorimetric absorbance read-out | 360,000 tested, 0.78% active | Nicotinate-nucleotide adenylyltransferase NadD (Staphylococcus aureus N315); in the data active = inhibition above about 26%
ATG4B inh: ATG4B protease inhibitors, primary screen, biochemical, fluorescence, uHTS | Cysteine protease ATG4B (Homo sapiens), Q9Y4P1 | 340,000 tested, 0.51% active | inhibition, % at 8.33 µM | AID 504462, 2011 | ATG4B cleavage of LC3-PLA2, NBD-HPC fluorescence, 1 h; in the data active = inhibition above about 40%
Target sequence (Q9Y4P1 whole entry, looked up): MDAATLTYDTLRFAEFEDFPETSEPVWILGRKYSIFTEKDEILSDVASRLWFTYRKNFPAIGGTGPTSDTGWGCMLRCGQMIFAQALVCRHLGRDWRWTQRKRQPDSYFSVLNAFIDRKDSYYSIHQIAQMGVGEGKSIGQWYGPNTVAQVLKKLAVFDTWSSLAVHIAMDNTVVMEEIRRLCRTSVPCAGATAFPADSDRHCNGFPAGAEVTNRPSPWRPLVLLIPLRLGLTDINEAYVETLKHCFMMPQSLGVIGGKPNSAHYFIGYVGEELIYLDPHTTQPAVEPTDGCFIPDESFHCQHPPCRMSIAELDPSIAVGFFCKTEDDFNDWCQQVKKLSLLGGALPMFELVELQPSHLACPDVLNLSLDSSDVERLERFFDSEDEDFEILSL
Calb FLC: C. albicans growth inhibition with fluconazole, primary screen, CaCi-2 strain, Alamar Blue fluorescence | 300,000 tested, 0.57% active | growth inhibition, % (concentration not given with the values) | C. albicans CaCi-2 (fluconazole-resistant clinical isolate) + fluconazole, 48 h | AID 1979, 2009;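 active = growth inhibition above about 58% in most replicates, limit read from the data, passing the limit was not always enough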;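 note: all wells also contain fluconazole at 8 µg/ml as a sub-toxic cotreatment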
FAS TE block: FAS thioesterase domain inhibitors, primary screen, biochemical, fluorescence intensity, uHTS; 360,000 tested, 0.67% active; recombinant FAS-TE, OMFH fluorogenic substrate, fluorescence endpoint; Fatty acid synthase (Homo sapiens), P49327; inhibition, % at 15 µM;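 active = compounds whose normalised, plate-corrected inhibition of enzyme fluorescence in the single-dose primary screen is 50% or more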
Mot1-301 SUMO: yeast Mot1-301 growth rescue at high temperature, primary screen, SUMOylation pathway inhibitor project, S. cerevisiae, ATP luminescence, 38.5C. S. cerevisiae Mot1-301 growth rescue; percent above DMSO median, 100 means doubled. growth rescue, % at 18.8 µM. 320,000 tested, 1% active;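 active = every valid replicate shows activation above 250% relative to neutral control wells; inactive = the rest, any valid replicate at or below 250%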
Numbers stand for hits; – = inactive; ? = inconclusive; · = no result shown; + = active, no number. A selection: hits, their analogues and other compounds. The true share with any hit is near 3.1%.

SMILES | NadD block | ATG4B inh | Calb FLC | FAS TE block | Mot1-301 SUMO
O=C(CN(CC1CCCO1)C(=O)CNS(=O)(=O)c1ccc(F)cc1)NCCc1ccccc1 (configuration not stated) | – | – | – | – | –
Oc1ccc(N2CCN(C(=S)NCCc3ccccc3)CC2)cc1 | – | – | 106.2 | – | –
COc1ccc(/C=C(/NC(=O)c2cccc([N+](=O)[O-])c2)C(=O)O)cc1 | – | – | – | – | –
COc1ccccc1CNC(=O)CCC(=O)N1Cc2cccc(OC)c2Oc2ncccc21 | – | – | – | – | –
COCCN(C(=O)COC(=O)c1c(NC(C)=O)sc(C)c1C)c1c(N)n(Cc2ccccc2)c(=O)[nH]c1=O | – | – | – | – | –
Cc1ccc(NC(=O)NC2CCCCCCC2)c(C)c1 | – | – | 112 | – | –
O=C(Nc1ccc(NC(=O)c2cccs2)c(Cl)c1)c1cccs1 | – | – | – | – | –
CCCCn1c2ccc(F)cc2c2nnc(NN)nc21 | – | – | – | – | ·
CCSc1ccc2cc(OC)ccc2[n+]1CC | – | – | 75.4 | – | –
COC(=O)/C=C1\SC(=NC(=O)c2ccc(-c3ccccc3)cc2)NC1=O | 31 | – | · | – | –
COC(=O)c1ccc2[nH]c(CO)c(-c3ccccc3)c2c1 | – | – | – | – | –
CCOc1ccc(OCCSc2ccc(S(=O)(=O)N3CCN(C)CC3)cn2)cc1 | – | – | · | – | 295
CC(C)(C(=O)N1CCC1(C)C(=O)NS(=O)(=O)c1cccc(Cl)c1)c1ccccc1 (configuration not stated) | – | · | · | – | ·
COc1ccccc1CNC(=O)COc1cc2c(c3oc(=O)cc(C)c13)CCC(C)(C)O2 | – | – | – | – | –
O=C(CSc1nc2c(c(=O)n1-c1ccc(Br)cc1)SCC2)Nc1nccs1 | – | 57.2 | – | – | –
C=CCN1C(=O)C(O)(CC(=O)c2ccc(-n3cccc3)cc2)c2ccccc21 (configuration not stated) | 27 | – | ? | – | ·
COc1ccc2c(c1)cc(C(=O)N[C@H](C(=O)N1CCC[C@H]1C(=O)O)C(C)C)n2C | – | – | – | – | 419
O=C(CNC(=O)C1CCCCC1)OCC(=O)c1cccc(Cl)c1 | – | – | · | – | –
COc1cc(OC)cc(N(C(=O)c2ccco2)C(C(=O)NC2CCCC2)c2ccc(N3CCOCC3)cc2)c1 (configuration not stated) | – | – | – | – | –
O=C1NC(=O)/C(=C\c2ccc(Br)o2)S1 | – | – | 86.5 | – | –
COC(=O)c1ccc(NC(=O)C2CCN(C(=O)c3cc(OC)c(OC)c(OC)c3)CC2)cc1 | – | – | · | – | 335.5
C[C@@H]1CN([C@H](C)CO)C(=O)c2cc(NC(=O)Nc3ccc(C(F)(F)F)cc3)ccc2O[C@H]1CN(C)Cc1ccc(Cl)c(Cl)c1 | 32.8 | · | · | – | ·
C[C@H](NC(=O)c1ncn2c1C(=O)NC[C@@H]2C)c1ccccc1 | – | · | · | – | ·
C[C@H](CO)N1C[C@H](C)[C@@H](CN(C)C(=O)Nc2ccc3c(c2)OCO3)Oc2c(NC(=O)Nc3ccc(C(F)(F)F)cc3)cccc2C1=O | – | – | · | 76 | –
Cc1cc(C)c(CSc2nnnn2-c2ccc(C(=O)O)cc2)c(C)c1 | – | – | – | – | 581.2
SMILES | NadD block | ATG4B inh | Calb FLC | FAS TE block | Mot1-301 SUMO
COc1cccc(OC)c1C(=O)NC(=S)N1CCCCC1c1cccnc1 (configuration not stated) | – | – | – | – | –
O=C1NN(c2ccccc2)C(=O)C1=Cc1ccccc1O | – | · | · | – | ·
CC(NC(=O)c1ccccc1F)c1nnc(SCc2nc3ccccc3c(=O)[nH]2)n1C (configuration not stated) | – | – | – | – | 292.3
O=C(CSc1nc2ccccc2c(=O)n1-c1ccc(F)cc1)NCc1ccco1 | – | – | – | – | –
CCN(CC)CCCN(Cc1cc2cc3c(cc2[nH]c1=O)OCO3)C(=S)NCCCN(C)C | – | – | – | – | 879.8
CCN(CC)c1ccc(/C=N/Nc2nc(C)cc(=O)[nH]2)c(O)c1 | – | – | 102 | – | –
Cc1ccc([C@@H]2C[C@H]3[C@@H](CN2S(=O)(=O)c2ccc(C)cc2)C(=O)C[C@@H](c2ccccc2)N3S(=O)(=O)c2ccc(C)cc2)cc1 | – | · | · | – | ·
CC(C)(C)C(=O)N(Cc1ccc(Cl)cc1)c1cnccn1 | – | – | – | – | –
O=C1c2ccccc2C(=O)c2c(/C=C/N3CCCCC3)ccnc21 | – | – | · | – | ·
O=C(COC(=O)/C=C/c1ccccc1Cl)NCCNC(=O)COC(=O)/C=C/c1ccccc1Cl | – | – | – | – | –
OC1COC(c2ccccc2)OC1C(O)C1OC(c2ccccc2)OCC1O (configuration not stated) | – | – | · | – | ·
CC(C)C[C@H](N)C(=O)N1CCC(C(=O)N[C@H](C(=O)NCc2ccc(F)cc2)C(C)C)CC1 | – | – | – | – | –
Nc1c(C(=O)NCC2CCCO2)sc2nc3c(c(-c4ccco4)c12)CC/C3=C\c1ccco1 (configuration not stated) | 93.0 | 49.4 | · | – | ·
Cc1ccc([N+](=O)[O-])cc1NC(=O)C1CCCC1 | – | – | 96 | – | –
COC(=O)c1sccc1NC(=O)Nc1cccc(F)c1 | – | – | – | – | –
Cc1ccc(S(=O)(=O)NC(=O)Nc2ccc(N(C)C)cc2)cc1 | – | – | 87.2 | – | –
CCOC(=O)[C@]12CCC=C1N(Cc1ccccc1)C(=O)[C@H](CC(=O)NCCCN1CCCC1=O)C2 | – | · | · | – | ·
COc1cccc(-c2cnc(C(O)c3cc(C)ccc3C)[nH]2)c1 (configuration not stated) | – | · | · | – | ·
CC1(C(=O)Nc2cccc(S(=O)(=O)N3CCOCC3)c2)Cc2ccccc2C(=O)O1 (configuration not stated) | – | – | – | – | –
CC1CCCCN1CCCNc1ccc(C(CC(N)=O)NC(=O)Cc2cccc3ccccc23)cc1[N+](=O)[O-] (configuration not stated) | – | – | – | – | –
Cc1cccc(NC(=O)CNC(=O)c2ccc(S(=O)(=O)NCc3ccco3)cc2)c1C | – | · | · | – | ·
Cc1ccc2nc(/C(C#N)=C\c3ccc(N4CCCCC4)c([N+](=O)[O-])c3)[nH]c2c1 | 39.2 | – | – | – | –
Cc1ccc(NC2CCCN(C(=O)c3cccs3)C2)cc1C (configuration not stated) | – | – | – | – | ·
COCCn1c(SCC(=O)Nc2ccc3c(c2)OCCO3)nnc1-c1ccncc1 | – | – | · | – | –
O=C(c1cc(-c2ccc(Cl)cc2)on1)N1CCc2ccccc2C1 | – | – | – | – | –
CC(C)(C)CC(=O)Nc1nnc(C(F)(F)F)s1 | – | – | 82 | – | –
Clc1ccc(NCc2ccsc2)cc1 | · | · | – | · | 408
